According to PubChem BioAssay AID1159580 (chemical genetic matrix, 2015):
In all, about 5,500 compounds went through this assay and about 2,000 (36%) were called active. Inconclusive results (about 18%) are left out. This is one part of the list. Values without a mark were called inactive. No stated cut-off is given here; in the data, active means normalized growth mostly below about 0.91 (no sharp cut-off); inconclusive means no clear call, values can overlap the other calls; inactive means mostly above about 0.92.

Test: chemical genetic growth profiling, strain panel (AID 1159580);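 further: tested at 20 µM; growth read once vehicle control cultures reached saturation at 30 °C; 1 = growth at the plate median or of vehicle wells; lower values mean less growth of the strain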
Settings: S. cerevisiae deletion strains, growth OD

Work on CC(C)=CCCC1(C)C=Cc2c(O)c3c(c(CC=C(C)C)c2O1)OC12C(=CCCC1C(C)(C)O[C@@]2(C/C=C(\C)C(=O)O)C(=O)O)C3=O (stereo partly specified) yielded a normalized growth (locus YKL009W, strain mrt4, hits give low values) of 1.11, a normalized growth (locus YKL068W, hits give low values) of 0.981 and a normalized growth (locus YKL085W, strain MDH1 (second series), hits give low values) of 0.968. For the same compound, the normalized growth (locus YKL085W, strain MDH1, hits give low values) was 0.968, the normalized growth (locus YKL160W, strain elf1, hits give low values) was 0.896 (active) and the normalized growth (locus YKR001C, strain vps1, hits give low values) was 0.739 (active). For the same compound, the normalized growth (locus YKR026C, strain gcn3, hits give low values) was 1, the normalized growth (locus YKR091W, strain srl3, hits give low values) was 0.998 and the normalized growth (locus YLL001W, strain dnm1, hits give low values) was 0.932. For the same compound, the normalized growth (locus YLL026W, hits give low values) was 0.985, the normalized growth (locus YLL041C, strain sdh2, hits give low values) was 0.992 and the normalized growth (locus YLR027C, strain aat2, hits give low values) was 0.911 (active). For the same compound, the normalized growth (locus YLR039C, strain RIC1, hits give low values) was 0.366 (active), the normalized growth (locus YLR058C, strain SHM2, hits give low values) was 0.803 (active) and the normalized growth (locus YLR102C, strain apc9, hits give low values) was 0.988. For the same compound, the normalized growth (locus YLR113W, strain HOG1, hits give low values) was 0.882, the normalized growth (locus YLR221C, strain rsa3, hits give low values) was 0.823 (active) and the normalized growth (locus YLR258W, strain gsy2, hits give low values) was 0.924. The normalized growth (locus YLR262C, strain YPT6 (second series), hits give low values) was 0.402 (active), the normalized growth (locus YLR268W, strain sec22, hits give low values) was 0.772 (active) and the normalized growth (locus YLR320W, strain mms22, hits give low values) was 0.646 (active). For the same compound, the normalized growth (locus YLR330W, strain CHS5, hits give low values) was 0.845 (active), the normalized growth (locus YLR342W, strain FKS1 (second series), hits give low values) was 0.77 (active) and the normalized growth (locus YLR342W, strain FKS1, hits give low values) was 0.818 (active). For the same compound, the normalized growth (locus YLR357W, strain rsc2, hits give low values) was 1.01, the normalized growth (locus YLR370C, strain arc18, hits give low values) was 0.988 and the normalized growth (locus YLR371W, strain rom2, hits give low values) was 0.738 (active). The normalized growth (locus YLR384C, strain iki3, hits give low values) was 1.02, the normalized growth (locus YLR418C, strain cdc73, hits give low values) was 0.509 (active) and the normalized growth (locus YML016C, strain PPZ1, hits give low values) was 0.907 (active). For the same compound, the normalized growth (locus YML032C, strain rad52, hits give low values) was 0.828 (active), the normalized growth (locus YML120C, strain ndi1, hits give low values) was 0.964 and the normalized growth (locus YML124C, strain tub3, hits give low values) was 0.948. The normalized growth (locus YMR058W, strain fet3, hits give low values) was 0.258 (active), the normalized growth (locus YMR078C, strain ctf18, hits give low values) was 0.973 and the normalized growth (locus YMR125W, strain sto1, hits give low values) was 0.848 (active). The normalized growth (locus YMR129W, hits give low values) was 0.935, the normalized growth (locus YMR205C, strain PFK2, hits give low values) was 0.812 (active) and the normalized growth (locus YMR223W, strain ubp8, hits give low values) was 0.825 (active). For the same compound, the normalized growth (locus YMR231W, strain pep5, hits give low values) was 0.762 (active), the normalized growth (locus YMR263W, strain SAP30, hits give low values) was 0.936 and the normalized growth (locus YMR307W, strain GAS1, hits give low values) was 0.317 (active). For the same compound, the normalized growth (locus YNL067W, strain RPL9B, hits give low values) was 0.917, the normalized growth (locus YNL071W, strain lat1, hits give low values) was 0.463 (active) and the normalized growth (locus YNL128W, strain TEP1, hits give low values) was 0.797 (active). For the same compound, the normalized growth (locus YNL153C, strain GIM3, hits give low values) was 0.847 (active), the normalized growth (locus YNL183C, strain NPR1, hits give low values) was 0.895 and the normalized growth (locus YNL209W, strain ssb2, hits give low values) was 0.783 (active). The normalized growth (locus YNL233W, strain BNI4, hits give low values) was 0.823 (active), the normalized growth (locus YNL248C, strain rpa49, hits give low values) was 0.935 and the normalized growth (locus YNL250W, strain rad50, hits give low values) was 0.956. The normalized growth (locus YNL271C, strain bni1, hits give low values) was 0.947, the normalized growth (locus YNL298W, strain CLA4, hits give low values) was 0.963 and the normalized growth (locus YNL307C, strain MCK1, hits give low values) was 0.437 (active). The normalized growth (locus YNL322C, strain KRE1 (second series), hits give low values) was 1.04, the normalized growth (locus YNL322C, strain KRE1, hits give low values) was 0.923 (active) and the normalized growth (locus YNR049C, strain mso1, hits give low values) was 0.986. The normalized growth (locus YNR052C, strain pop2, hits give low values) was 0.846 (active), the normalized growth (locus YOL012C, strain htz1) was 0.267 and the normalized growth (locus YOL147C, strain pex11, hits give low values) was 0.867 (active). For the same compound, the normalized growth (locus YOR001W, strain rrp6, hits give low values) was 0.901, the normalized growth (locus YOR061W, strain CKA2, hits give low values) was 0.831 (active) and the normalized growth (locus YOR069W, strain VPS5, hits give low values) was 0.847 (active). The normalized growth (locus YOR070C, strain gyp1, hits give low values) was 0.931, the normalized growth (locus YOR080W, strain dia2, hits give low values) was 1.03 and the normalized growth (locus YOR083W, strain WHI5, hits give low values) was 0.909. For the same compound, the normalized growth (locus YOR106W, strain vam3, hits give low values) was 0.697 (active), the normalized growth (locus YOR136W, strain idh2, hits give low values) was 0.94 and the normalized growth (locus YOR144C, strain elg1, hits give low values) was 0.888 (active). The normalized growth (locus YOR184W, strain ser1, hits give low values) was 0.632 (active), the normalized growth (locus YOR231W, strain MKK1, hits give low values) was 0.942 and the normalized growth (locus YOR265W, strain rbl2, hits give low values) was 0.945. The normalized growth (locus YOR270C, strain vph1, hits give low values) was 0.517 (active), the normalized growth (locus YOR290C, strain snf2, hits give low values) was 0.944 and the normalized growth (locus YOR316C, strain cot1, hits give low values) was 0.979. The normalized growth (locus YPL051W, strain arl3, hits give low values) was 0.664 (active), the normalized growth (locus YPL055C, strain LGE1, hits give low values) was 0.734 (active) and the normalized growth (locus YPL078C, strain atp4, hits give low values) was 0.897. For the same compound, the normalized growth (locus YPL106C, strain sse1, hits give low values) was 0.993, the normalized growth (locus YPL240C, strain hsp82, hits give low values) was 0.955 and the normalized growth (locus YPL256C, strain CLN2, hits give low values) was 0.893. For the same compound, the normalized growth (locus YPR119W, strain clb2, hits give low values) was 0.956, the normalized growth (locus YPR141C, strain kar3, hits give low values) was 0.962 and the normalized growth (locus YPR163C, strain tif3, hits give low values) was 0.524 (active). For the same compound, the normalized growth (locus YPR167C, strain met16, hits give low values) was 0.939 and the normalized growth (strain wtn01, hits give low values) was 0.817 (active).
